The values that follow come from PubChem BioAssay (NCI).

“And” between values parts separate entries of the source, which are not always exact repeats. Identical values can stand only once. About 83,000 compounds went through this panel and 20% of them were active in at least one assay; those are over-represented in the sample as a whole.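 Values shown are percent growth following 48 h exposure of cells in 96-well plates to a single concentration of compound; below 10 was considered active.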 Unmarked numbers belong to inactive results. The source made the active and inactive calls. Where a SMILES comes first, the peptide text is derived from it. The star is where a group is joined. Trt = c1ccc(C(c2ccccc2)(c2ccccc2)*)cc1; Cbz = O=C(OCc1ccccc1)*

The first experiment has as its system UO-31 renal. The experiment is described as follows: NCI-60 one-dose screen, 48 h (100 = growth as untreated, 0 = no growth, -100 = all killed). The conditions noted are these: 10 µM. The procedure:
Growth inhibition of the UO-31 human tumor cell line is measured as a screen for anti-cancer activity. Cells are grown in 96 well plates and exposed to the test compound for 48 hours. Compounds are tested at a single concentration, which is 10^-5 M for most compounds. The reported endpoint is percent growth (GI% or GIPRCNT), where numbers from 0 - 100% represent growth inhibition, and numbers from -100% - 0 represent cell death. For example, a value of 40 represents 60% growth inhibition. A value of 0 means no net growth occurred over the course of the experiment. A value of -40 indicates 40% of cells at the beginning of the experiment died by the end of the experiment. A value of -100 means all cells are dead at the end of the experiment.
NCI-60 Human Tumor Cell Lines Screen was performed using the standard one-dose NCI protocol, which is described in more detail at https://dtp.cancer.gov/discovery_development/nci-60/default.htm.
Compounds with GIPRCNT values below 10 were considered active. Activity score was based on GIPRCNT using the following formula: […]
Score is 0 for GIPRCNT values of 100 or above, 50 for GIPRCNT values of 0, and 100 for GIPRCNT values of -100.
For `COc1ccc(-c2cscc2N)cc1`, the growth was 78%.

Still in this experiment, the particulars now being: 10 µM unless noted.
Consider `CC1OC(OC2C(OC3CCC4(C)C(CCC5(C)C4CC=C4C6CC(C)(C)CCC6(CO)C(O)CC45C)C3(C)C)OC(C(=O)O)C(OC3OC(COC4OC(CO)C(O)C(O)C4O)C(O)C(O)C3O)C2O)C(O)C(O)C1O` (stereo not given), for which the growth was -88.7% (active). Still for that read-out and setting: for `CCOC(=O)/C(=C\c1ccc(-c2ccccc2)cc1)C(C)=O` the value was 82.7%.

For `COc1ccc2nc3cc(Cl)ccc3c(NCCNc3c4ccc(Cl)cc4nc4ccc(OC)cc34)c2c1`, the growth is -90.3% (active).

Turning to `O=Nc1ccccc1N=O`, the growth is 64%. On to `NC(=S)N/N=C\c1nccc2c(C(F)(F)C(F)(F)C(F)(F)F)cccc12`, for which the growth is -31.9% (active). Same read-out and setting: the figure for `CN(C)c1ccc(C(=C2C=CC(=[N+](C)C)C=C2)c2ccc(N(C)C)cc2)cc1` (tested in a mixture with another compound) is -80.8% (active). As to `COc1ccccc1/C=C\C(=O)c1ccccc1`, the growth was 44.1%. Consider `Cc1ccc2c(ccc3c[n+]4c5ccccc5ccc4n32)c1`, for which the growth is 51%. Still for that read-out and setting: for `N#CSCc1ccc(Cl)c(CSC#N)c1` the value was 24.6%; for `O=C(CC1(O)C(=O)Nc2c(Cl)ccc(Cl)c21)c1ccc(Cl)cc1Cl` (stereo not given), 86.2%; for `O=C(O)C1C2CC3C(OC(=O)C31)C2Br` (stereo not given), 91.4% and 97.2%. `Nc1nc(N)c2nc(CNc3ccc(C(=O)NC(CCC(=O)O)C(=O)O)cc3)cnc2n1` (stereo not given): the growth is 13.6% and 31.4%.

In the case of `Oc1c(Cl)cc(Cl)c2cccnc12`, the growth is 42.8% and 24.9%. The same measure, in the same setting: the figure for `N#CSCc1c(Cl)cccc1Cl` is 40.2%; for `CCN1/C(=C\c2cc[n+](CC)c3ccccc23)C=Cc2ccccc21` it is 11.4%; for `Cn1c2c(c3ccccc31)CCN1C[C@@H]3CCCC[C@H]3C[C@@H]21` it is 22.9%.

As to `CN(C)c1ccc(/C=N/N=C(\C#N)[S][Sn]([Cl])([c]2ccccc2)[c]2ccccc2)cc1`, the growth was -0.649% (active). In the case of `O=C(/C=C\c1ccccc1)N1c2ccccc2CC1c1c[nH]c2ccccc12` (stereo not given), the growth is 40.1%. Consider `CCOc1ccc(-c2nc3ccc(-c4nc5ccc(N6CCN(C)CC6)cc5[nH]4)cc3[nH]2)cc1`, for which the growth is 23.2%. As for `COC(=O)C(CSC(c1ccccc1)(c1ccccc1)c1ccccc1)NC(=O)C(CC(N)=O)NC(=O)OCc1ccccc1` (stereo not drawn) (Cbz-Asn-Cys(Trt)-OMe; configuration not given here), the growth is 58.4%.

As for `COc1ccc(N=N/N=c2\sc3cc(OC)ccc3n2C)cc1`, the growth was 82.7%.

Turning to `COc1cc(NS(C)(=O)=O)ccc1Nc1c2ccccc2nc2ccccc12`, the growth was 34.3% [2.5 µM]. Turning to `O=C(/C=C/C=C/c1ccccc1)c1ccco1`, the growth is 62.6%. Consider `Cc1ccc(C(=Nc2ccccc2)N=P(c2ccccc2)(c2ccccc2)c2ccccc2)cc1`, for which the growth is -79.6% (active). For the compound `Cc1ccc2nc(-[n+]3cc4ccccc4cc3C)ccc2c1`, the growth was 88.8%. Consider `CCCCCC(CCCCC)C(=O)O`, for which the growth was 87.6%. With `Oc1c(Br)c(Br)c(O)c(Br)c1Br`, the growth was -80.4% (active). As to `Nc1ncnc2c1ncn2C1OC(CO)C(O)C1O` (stereo not given), the growth was 92.9% and 76.6% and 90.3%. In the case of `CC(=O)Nc1cccc2cc(O)ccc12`, the growth was 94.6% and 89.5% and 75.1%. In the case of `O=C(/C=C\c1cc(Br)ccc1O)/C=C/c1cc(Br)ccc1O`, the growth is -72.9% (active). On the same count and under the same terms, the figure for `O=C1C2=C(Nc3cc([N+](=O)[O-])ccc3N2)OC1c1c2ccccc2cc2ccccc12` (stereo not given) is 28.3%; for `CC(=O)ON=C1C=CC(=C(C#N)c2ccccc2)C=C1` it is 38%. The same measure, in the same setting: the figure for `Cc1ccc(N=C=C(c2ccccc2)c2ccccc2)cc1` is 80.3%. With `CN(C)CCOc1ccc2c(c1)C(=O)/C(=C\c1ncc([N+](=O)[O-])n1C)C2`, the growth was -36.7% (active). For the compound `CN(C)c1ccc(N=Nc2cccc3ccccc23)cc1`, the growth is 57.5%.

Regarding `O[C@H]1[C@H]2c3cc4c(cc3CN3CCC(=C[C@@H]1O)[C@H]23)OCO4`, the growth is 33%. Turning to `COC(=O)Nc1nc2ccc(C(=O)c3ccccc3)cc2[nH]1`, the growth was 48% and 38.3% and 25.3%.

`O=C1C=CC(=O)N1C1c2ccccc2-c2ccccc21`: the growth was 75.5%.

The same experiment, now with this note: 100 µM.
In the case of `COc1ccc(-c2cscc2N)cc1`, the growth is 27%.
